GLS inhibitor – qHTS for Inhibitors of Glutaminase (GLS); GLS enzymatic activity, qHTS titration; AID 624170, 2012; Glutaminase kidney isoform, mitochondrial (Homo sapiens), O94925; 0.21% of 410,000 active; Potency, µM (series often up to 45.5 µM), for the others: top-dose activity change, negative = inhibition, usual class: inhibitors; note: potency is the fitted concentration of half-maximal effect; % is set by controls: 0 for no effect and ±100 for the full control effect
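Human kidney-isoform GLS in 45 mM KH2PO4 pH 8.2, 0.02% Tween-20, with compound, started with 1mM L-Glutamine (added stock). Glutamate oxidase/HRP/Amplex red coupled fluorescence read at start and after 30 min at RT.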
KCNH2 3.1 block – qHTS for Inhibitors of KCHN2 3.1: Mutant qHTS; U2OS KCNH2 3.1, thallium flux FluxOr; stronger effect = lower value; 0.95% of 340,000 active; AID 720553, 2013; activity change, % (tested at about 1.8 µM); Potassium voltage-gated channel subfamily H member 2, brain isoform KCNH2 3.1 (human);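 active = maximum activity change below -70%; inconclusive = maximum activity change from -70% to -50%; inactive = maximum activity change above -50%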;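 note: thallium influx rate constant from kinetic fluorescence after stimulation buffer; % is set by controls: 0 for no effect and ±100 for the full control effect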
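Channel expression came from 3.1 mutant virus (1.77 x 10^8 /mL) applied to suspended U2OS cells for 4 h. Flux was tracked with FluxOr dye plus Red40 quencher, and kinetic rate constants normalized to controls.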
GLP-1R inv ag – qHTS of GLP-1 Receptor Inverse Agonists (Inhibition Mode); Glucagon-like peptide 1 receptor (Homo sapiens), P43220; HEK293 GLP-1R CRE-luciferase, luminescence, 24 h; GLP-1R form is constitutively active; Potency, µM (titrated, usually from 38.3 µM), for inactives: at the highest dose activity change, negative = inhibition, actives largely listed as inhibitors; 1.6% of 410,000 active; AID 624417, 2012; note: potency is the fitted concentration of half-maximal effect; % is set by controls: 0 for no effect and ±100 for the full control effect; nearly all actives have a fitted effect of over 55% in size
Target sequence (P43220 whole entry, looked up): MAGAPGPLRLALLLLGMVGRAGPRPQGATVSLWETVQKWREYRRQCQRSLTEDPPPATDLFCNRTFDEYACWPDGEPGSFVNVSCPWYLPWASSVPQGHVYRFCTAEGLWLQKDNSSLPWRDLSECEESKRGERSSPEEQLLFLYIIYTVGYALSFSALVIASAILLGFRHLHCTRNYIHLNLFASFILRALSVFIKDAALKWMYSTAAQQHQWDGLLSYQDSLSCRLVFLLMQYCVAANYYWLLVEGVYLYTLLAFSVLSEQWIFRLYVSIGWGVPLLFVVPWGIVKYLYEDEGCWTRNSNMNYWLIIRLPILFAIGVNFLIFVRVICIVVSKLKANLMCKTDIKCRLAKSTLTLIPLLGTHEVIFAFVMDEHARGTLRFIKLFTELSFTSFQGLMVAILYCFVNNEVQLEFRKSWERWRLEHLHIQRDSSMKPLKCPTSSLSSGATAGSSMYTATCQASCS
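Stable HEK293 clone (constitutively active GLP-1R + cAMP-response luciferase); 200 cells/uL plated, 12 h pre-culture, compound 24 hr, 37 deg C/5% CO2; detection reagent 12 min RT; luminescence.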
GLP1R ag – qHTS of GLP-1 Receptor Agonists; 0.007% of 380,000 active; Glucagon-like peptide 1 receptor (Homo sapiens), P43220; AID 624172, 2012; Potency, µM (series often up to 45.6 µM), for the others: top-dose activation, actives largely listed as activators; HEK293 GLP-1R CRE-luciferase, luminescence, 4-6 h; cells express a hypersensitive GLP-1R form; note: potency is the fitted concentration of half-maximal effect; % of control where 0% means no effect
KCNH2 WT inh – qHTS for Inhibitors of KCHN2 3.1: Wildtype qHTS; U2OS, BacMam KCNH2, thallium flux FluxOr; stronger effect = lower value; activity change, % at 1.84 µM; Voltage-gated inwardly rectifying potassium channel KCNH2 (Homo sapiens), Q12809; AID 720551, 2013; 0.37% of 340,000 active;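 active = maximum activity change below -70%; inconclusive = maximum activity change between -70% and -50%; inactive = maximum activity change above -50%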; note: % is set by controls: 0 for no effect and ±100 for the full control effect
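U2OS cells were transduced with wild-type KCNH2 virus (2.03 x 10^8 / mL) for 4 h at room temperature, then cultured overnight at 37 C. Thallium flux was read with FluxOr dye. Rate constants were normalized to DMSO controls.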
GLP1R cytotox – qHTS of GLP-1 Receptor Inverse Agonists: Cytotox Screen; 0.13% of 410,000 active; HEK293 cAMP-luciferase reporter cells, luminescence, 24 h; Potency, µM (highest dose often 38.3 µM), without a hit: at the highest dose activity change, negative = inhibition, usual class: inhibitors;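 note: loss of luciferase light is scored as toxicity; potency is the fitted concentration of half-maximal effect; % is set by controls: 0 for no effect and ±100 for the full control effect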
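Quantitative HTS format, 1536 wells, 200 cells/uL seeded. Compounds: 23 nL, 24 h, 37 °C. Detection: luciferase reagent, luminescence at 12 min RT; decreased signal taken as cytotoxic.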
* marks the source's active call; other numbers are inactive results; ? = inconclusive; nt = no result shown; [ ] = another dose, or the depositor's remark. An excerpt weighted towards active compounds, which were near 2.8% of everything screened. Unless noted, calls come from the whole dose curve; as a rule, active = well fitted curve in the direction sought with a large enough effect; inconclusive = small, poorly fitted or top-dose-only effect, or another doubt; inactive = no such curve, though single readings can be large; an effect the other way counts as inactive or inconclusive.

SMILES	GLS inhibitor	KCNH2 3.1 block	GLP-1R inv ag	GLP1R ag	KCNH2 WT inh	GLP1R cytotox
COc1ccc(CCNC(=O)c2sc3nc4n(c(=O)c3c2C)CCCC4)cc1OC	7%	nt	12%	nt	nt	6%
COc1ccc(CCN(C)C2CCCN(S(=O)(=O)c3ccc(C)cc3)C2)cc1OC (configuration not stated)	4%	-83*	-10%	16%	-31	-5%
S=c1nc(-c2ccc(Br)cc2)[nH]c2ccccc12	6%	31	11%	3%	-141*	-10%
Cc1c(C(=O)N(C)C)c2ccc(Cl)cc2n1O	26%	-107*	3%	3%	0	2%
O=C1C=C(CO)OCC1=O	-1%	nt	nt	-1%	nt	nt
O=C(N/C=N/OCc1cccc(C(F)(F)F)c1)N1OC[C@@H]2COc3ccc4ccccc4c3[C@@H]21	4%	-5	5.6µM*	-6%	0	29%
COc1ccc(-c2csc(N(CCCN(C)C)C(=O)c3ccc(C)cc3)n2)cc1	2%	-46	4µM*	2%	-5	-22%
Cc1ccc(CN(C(=O)COc2ccccc2Cl)c2ccccn2)o1	4%	nt	-4%	nt	nt	6%
COc1ccc(C(c2nnnn2Cc2ccc(F)cc2)N2CCN(c3ccccc3)CC2)cc1 (configuration not stated)	9%	-31	?	-18%	11	-8%
Cc1cccc2c1-c1sc(C(=O)NCCCN3CCC(C)CC3)cc1CO2	6%	-75*	?	5%	11	-13%
COCCNC(=O)c1ccccc1NC(=O)c1ccccc1SC	-19%	6	22%	2%	-5	1%
Nc1nc2ccc([N+](=O)[O-])cc2[nH]1	-3%	2	0%	-4%	3	-4%
CN(CCCn1ccc(NC(=O)OCc2ccccc2)nc1=O)CCc1ccccn1	8%	-85*	11%	0%	-5	2%
Cc1nc(SCC(=O)NC(C)(C#N)C2CC2)c2c(-c3cccs3)csc2n1 (configuration not stated)	-2%	-1	6.3µM*	3%	21	-19%
Cn1c(=O)oc2cc(S(=O)(=O)NC(Cc3ccccc3)C(=O)NCc3ccccc3Cl)ccc21 (configuration not stated)	-3%	nt	9%	nt	nt	11%
O=C(CCN1CCN(CCO)CC1)Nc1ccc(OCc2ccccc2)cc1	1%	-3	-18%	-7%	3	-1%
COc1cccc(NC(=O)c2ccc3nc(Cc4ccccc4)oc3c2)c1	0%	nt	10µM*	nt	nt	?
CCOC(=O)[C@H]1[C@H]2COc3ccc(Br)cc3[C@@H]2N2C(=O)c3cc(Br)ccc3NC(=O)[C@@]12C	3%	?	2.8µM*	-2%	-10	-49%
CCOC(=O)COc1ccc(CC)cc1C(=O)c1ccn2nc(-c3ccc(F)cc3)cc2n1	2%	nt	-25%	1%	nt	2%
O=C(NC1CC(=O)N(c2ccc(Cl)cc2)C1)C1CCCCC1 (configuration not stated)	-11%	nt	2%	nt	nt	11%
CCN1C(=O)[C@H]2[C@@H](c3ccc(Cl)cc3)N3C(=O)CN(CCOC)C(=O)[C@@]3(C)[C@H]2C1=O	4%	16	11%	-5%	0	-16%
Cn1c(N2CCN(C(=O)Nc3ccc(C(F)(F)F)cc3)CC2)nc2ccccc21	?	-74*	?	4%	-82*	-12%
O=C(NC1CCS(=O)(=O)C1)c1ccc(S(=O)(=O)N2CCCC2)cc1 (configuration not stated)	13%	26	11%	-14%	-8	5%
CCCC[C@H](CC)CN1CN(C[C@@H](CC)CCCC)CC(C)(N)C1	-15%[20 µM]	nt	nt	-3%[19.8 µM]	nt	nt
CN(CC1CCCN(CCc2ccc(Cl)cc2)C1)C(=O)c1ccoc1 (configuration not stated)	-8%	?	0%	12%	-20	-2%
SMILES	GLS inhibitor	KCNH2 3.1 block	GLP-1R inv ag	GLP1R ag	KCNH2 WT inh	GLP1R cytotox
CCOCCCNC(=O)C(=O)Nc1c2c(nn1-c1ccccc1)CSC2	2%	nt	-3%	nt	nt	-2%
Cc1ccc(C(=O)CCC(=O)N2CCC(C(N)=O)CC2)s1	-1%	4	15%	7%	-19	-9%
CC(C(=O)O)N1C(=O)/C(=C/C=C/c2ccco2)SC1=S (configuration not stated)	4µM*	12	-21%	-16%	-9	?
O=C(c1ccc2c(c1)OCO2)C1CCCN(Cc2ccc3cccc(F)c3n2)C1 (configuration not stated)	-9%	-101*	-29%	10%	-25	3%
COc1c(OC(C)=O)ccc(/C=C/c2ccc3ccccc3n2)c1[N+](=O)[O-]	4%	-77*	1%	-18%	-3	-35%
O=C1CC2(CCN(C(=O)COc3ccc(Cl)cc3)CC2)Oc2ccccc21	1%	-86*	?	17%	-47	-14%
CCCCN(CCCC)CC(O)COc1ccccc1C(=O)Nc1ccccc1 (configuration not stated)	3%	-74*	?	10%	22	?
Cc1cc(N/N=C/c2ccc(N(C)C)cc2)nc(NCc2ccccc2)n1	32%	-4	-1%	4%	1	7%
Cc1ccc(S(=O)(=O)Nc2ccccc2CNc2ncc(Br)cc2Br)cc1	-1%	-94*	10µM*	-2%	-1	6%
CC1(C)CC(=O)C2=C(C1)Nc1ccccc1NC2	14%	-8	-24%	6%	-10	2%
O=S(=O)(Nc1ccccc1N1CCCCC1)c1ccc(Cl)s1	?	4	10µM*	-6%	-4	0%
CCOc1ccc(CN2CCCC(CO)(Cc3ccc(F)cc3)C2)cc1 (configuration not stated)	1%	-97*	?	-3%	-33	?
COc1ccc(C(=O)O/N=C(\N)Cc2ccc(Cl)c(Cl)c2)cc1OC	6%	-8	?	-24%	0	5.6µM*
O=C(NC(Cc1ccccc1)C(=O)O)/C(=C\c1ccc(Cl)cc1)NC(=O)c1ccccc1 (configuration not stated)	?	-14	16%	0%	-92*	0%
CCN1C(C(=O)c2ccccc2)=C(OC(=O)c2ccccc2OC)c2ccccc2S1(=O)=O	20%	nt	10µM*	nt	nt	?
CCCCCCCCN1C(=O)[C@H](CC(=O)NCc2cccc(C(F)(F)F)c2)C[C@@]2(C(=O)OCC)CCC=C12	nt	nt	?	nt	nt	-11%

Screening data deposited in PubChem BioAssay by National Center for Advancing Translational Sciences (NCATS).
